Shown are actives, neighbours in structure and some others; about 1.3% of the full set was active somewhere.
Bfl-1 A1 inh: inhibitors of the anti-apoptotic protein A1, read as caspase activation; caspase activation, % (concentration not given with the values); MEF A1-2A-BIM cells, Caspase-Glo 3/7 luminescence, 3 h; percent of clofoctol response, vehicle zero; 330,000 compounds, 0.066% hits; AID 2462;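 active = over half of replicate activation scores above 10%, or exactly half above 10 with the replicate mean above 10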
Beta2AR agonist: activates human beta-2 adrenergic receptor causing internalization; P07550; Am2.2-beta2AR cells, FAP receptor internalization, flow cytometry; response, % (concentration not given with the values); 340,000 compounds, 0.43% hits;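 active = response above a set limit, near 3 SD of response in nonfluorescent compounds, cut at about 42% in these data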
VLA-4 inh: inhibition in a human VLA-4 binding assay; P13612; VLA-4 expressing cells, ligand binding flow cytometry; inhibition, % (about 7 µM as worked out from the volumes in the protocol); 330,000 compounds, 0.2% hits; in the data active = inhibition above about 50%
NTR1 agonist: agonists of human neurotensin receptor NTR1. NTR1-U2OS beta-arrestin-GFP spot imaging, agonist mode. 330,000 compounds, 0.17% hits. activation, % at 20 µM. P30989;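 active = activation at or above 40% of the spot to cytoplasm intensity ratio, with at least 20 cells analyzed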;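 note: 0% = DMSO without peptide and 100% = 100 nM NTR1 peptide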
GRK2 aptamer HTS: human GRK2 inhibition via aptamer displacement | P25098 | bead flow cytometry, FAM-aptamer displacement from GRK2 | inhibition of aptamer binding, % at 10 µM | 330,000 compounds, 0.59% hits | AID 488847;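 active = inhibition of aptamer binding above 40%, roughly 3 SD of noise, on plates passing a quality check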;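 note: median bead fluorescence of bound FAM aptamer so fluorescent compounds give negative values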
Target sequence (P25098 whole entry, looked up): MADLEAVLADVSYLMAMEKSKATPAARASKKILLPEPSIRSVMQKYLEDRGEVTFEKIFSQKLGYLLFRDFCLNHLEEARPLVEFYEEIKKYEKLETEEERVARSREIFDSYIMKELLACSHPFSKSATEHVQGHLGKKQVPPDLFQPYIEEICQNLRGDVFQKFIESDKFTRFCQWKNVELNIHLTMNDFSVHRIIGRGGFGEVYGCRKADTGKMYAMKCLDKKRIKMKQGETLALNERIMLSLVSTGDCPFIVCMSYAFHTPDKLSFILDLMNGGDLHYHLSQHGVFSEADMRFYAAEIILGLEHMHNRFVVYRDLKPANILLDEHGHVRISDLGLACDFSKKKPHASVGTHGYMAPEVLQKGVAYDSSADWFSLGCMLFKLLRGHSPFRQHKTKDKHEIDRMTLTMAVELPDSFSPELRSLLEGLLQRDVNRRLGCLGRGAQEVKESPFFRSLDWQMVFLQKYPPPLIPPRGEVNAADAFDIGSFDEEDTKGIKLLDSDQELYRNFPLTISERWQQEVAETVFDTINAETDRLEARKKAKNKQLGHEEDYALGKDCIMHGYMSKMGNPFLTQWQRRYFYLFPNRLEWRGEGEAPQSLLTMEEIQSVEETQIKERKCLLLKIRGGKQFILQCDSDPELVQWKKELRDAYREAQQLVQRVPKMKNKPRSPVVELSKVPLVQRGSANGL
VLA-4 mod pick: human VLA-4 allosteric modulation in cherry picked compounds. inhibition, % at 6.7 µM. U937 cells, HUTS-21 LIBS mAb binding, flow cytometry; LDV ligand present at threefold Kd. AID 2813. 1,300 compounds, 2% hits. shares compounds with VLA-4 inh; in the data active = inhibition above about 40%;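 note: 0% = ligand without compound and 100% = no ligand background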
Active calls of the source: *; i = inactive; . = no result shown; ! = a repeat was not active.

SMILES | Bfl-1 A1 inh | Beta2AR agonist | VLA-4 inh | NTR1 agonist | GRK2 aptamer HTS | VLA-4 mod pick
CSc1ccc(C(=O)c2[nH]c(=O)[nH]c2C)cc1 | 2 | 5 | 55* | 1 | 2 | 0
COc1cccc2cc(C(=O)NCCN3CCOCC3)c(=O)oc12 | 0 | -8 | 41 | 0 | 1 | -18
CN1CCC(=O)N(CCOc2ccccc2)CC1 | 0 | 6 | 2 | -3 | 2 | .
CC(C)[C@H](NC(=O)c1ccccc1Cl)C(=O)OCC(=O)NCc1ccc2c(c1)OCO2 | -1 | 5 | 6 | -1 | 42* | .
Cc1cc(Nc2cccc(Cl)c2Cl)n2ncnc2n1 | 0 | 6 | 0 | -1 | 3 | .
CCOC(=O)C1CCCN(C2CC(=O)N(c3cccc(C(F)(F)F)c3)C2=O)C1 (stereo unspecified) | 1 | 10 | -11 | 0 | 2 | 0
CCOC(=O)c1c(C)[nH]c(C(=O)COC(=O)c2ccco2)c1C | 2 | 7 | 4 | 0 | 0 | 6
Cn1c(=NC(=O)c2ccccc2[N+](=O)[O-])sc2cccc(F)c21 | -7 | 8 | 18 | 1 | 0 | .
COc1cc2c(cc1NC(=O)c1ccc(C(C)(C)C)cc1)CCCC2 | 0 | 5 | 82* | 0 | 2 | 15
O=C(Cn1ccc2cc(S(=O)(=O)N3CCCC3)ccc21)NCc1ccco1 | -1 | 1 | 3 | 2 | 1 | .
COC(=O)c1c(C)[nH]c(C(=O)C(C)OC(=O)c2ccco2)c1C (stereo unspecified) | -2 | 8 | -25 | -1 | 2 | 9
COc1ccccc1-c1sc2cc3c(cc2c1-c1ccc(OCCN2CCOCC2)cc1)OCO3 | . | 5 | . | 4 | 8 | 0
Cc1cccn2c(=O)c3cc(C(=O)NC(C)C)c(=N)n(Cc4ccncc4)c3nc12 | 0 | -3 | 0 | 2 | 3 | .
CCC(CC)NC(=O)Nc1ccc(F)c(Cl)c1 | -1 | -3 | 64* | -2 | 0 | 7
COc1cccc(-n2c(Cc3cc(=O)[nH]c(=O)[nH]3)nnc2SCC(=O)N2CCC(C)CC2)c1 | 1 | -4 | 17 | 0 | 2 | 5
Cc1cccc(N2CCN(C(=O)c3ccc4c(c3)CCN4S(C)(=O)=O)CC2)c1C | . | -1 | -7 | 0 | 2 | .
COc1cc(C(=O)N2CCC(C(=O)Nc3cccc(C(C)=O)c3)CC2)cc(OC)c1OC | -1 | 22 | 94* | -2 | 4 | 6
CCOC(=O)C1CCN(CC(=O)N(CC(C)C)c2c(N)n(CC(C)C)c(=O)[nH]c2=O)CC1 | 0 | 1 | 0 | 2 | 0 | .
S=C1CCC(c2ccc(Br)cc2)=NN1c1ccccc1 | 1 | 10 | 1 | 5 | 0 | .
COc1ccc(N2C(=O)CC(NNC(=O)c3cccnc3)C2=O)cc1 (stereo unspecified) | 1 | -1 | 10 | 0 | 3 | .
O=C(c1ccc(Br)cc1)c1cc([N+](=O)[O-])ccc1N1CCOCC1 | 1 | 9 | 5 | 0 | 0 | 17
CCN(CCCNC(=O)CNC(=O)c1nn(-c2ccc(OC)cc2OC)c(=O)c2ccccc12)c1cccc(C)c1 | 0 | -2 | 2 | 18 | 4 | .
CC1CCc2nc(NC(=O)c3cc(C(C)(C)C)nn3C)sc2C1 (stereo unspecified) | 0 | 21 | 16 | 7 | 0 | .
O=C1Cc2cc(S(=O)(=O)NCc3ccc(F)cc3)ccc2N1 | -1 | 8 | -2 | 0 | 2 | 0
COc1ccc(C(=O)/C=C2/C(=O)Nc3ccccc32)cc1OC | 0 | -20 | 5 | 7 | 0 | .
SMILES | Bfl-1 A1 inh | Beta2AR agonist | VLA-4 inh | NTR1 agonist | GRK2 aptamer HTS | VLA-4 mod pick
COc1cccc(CCNC(=O)c2cc(COc3c(F)cccc3F)on2)c1 | -1 | -11 | 15 | -1 | 2 | .
COC(=O)c1ccc(C2NC(=S)N(c3ccccc3)C(C)=C2C(=O)Nc2ccccc2OC)cc1 (stereo unspecified) | 0 | 46* | 29 | 3 | 1 | .
COc1cccc(CNC(=O)Cn2c(=O)oc3ccccc32)c1OC | -1 | 5 | 38 | 2 | 0 | -5
Fc1cccc(Cl)c1Cn1ncc2ccccc21 | 0 | 5 | 12 | 1 | 0 | .
CCCCn1c(SCC(=O)Nc2ccc3c(c2)CCC3)nc2ccccc2c1=O | 0 | 0 | 45 | 3 | 4 | -3
Cc1noc(C)c1COc1ccc(C(=O)NCCc2ccc(F)cc2)cc1 | -1 | 4 | 50* | 0 | 0 | 12
Cc1ccc(C(=O)OCC(=O)Nc2ccc(S(N)(=O)=O)cc2)c(O)c1 | 0 | 2 | 5 | 0 | 2 | 6
N#CCCN(C(=O)COC(=O)CCc1nc2ccccc2c(=O)[nH]1)c1ccccc1F | 0 | -1 | 51* | -1 | 0 | 2
Cc1ccc2cc3c(=O)n(C)cc(C=O)c3nc2c1 | . | -7 | . | . | . | .
COc1cccc(-n2c(Cc3cc(=O)[nH]c(=O)[nH]3)nnc2SCC(=O)N2CCCCCC2)c1 | 0 | -3 | -5 | 4 | 0 | 9
COc1ccccc1/C=N/NC(=O)CCn1cnc2ccccc21 | -1 | 3 | 58* | -2 | 0 | -1
COc1ccc(C[C@@H]2OC3(C=CC(=O)C=C3)O[C@H]2Cc2ccc(OC)cc2)cc1 | . | 52* | . | . | . | .
O=C(COC(=O)COc1ccccc1[N+](=O)[O-])Nc1ccc2c(c1)OCO2 | 1 | 1 | -14 | 0 | 2 | .
c1ccc(-c2nnc(CN3CCCCC3)o2)cc1 | 0 | -1 | 45 | -1 | 0 | -12
COc1ccc(-c2c(-c3cc(OC)cc(OC)c3)sc3ccc(OC)cc23)cc1 | 1 | -11 | -4 | 4 | 0 | .
CN(C)c1cccc(C(=O)OCC(=O)N(C)c2ccccc2)c1 | 2 | -12 | -8 | 2 | 3 | 0
CCOC(=O)c1c(NC(=O)C2c3ccccc3Oc3ccccc32)sc(C(=O)N(CC)CC)c1C | 0 | 11 | -2 | 4 | 2 | 3
CCCNC(=O)c1ccccc1NC(=O)COc1ccc(OC)cc1 | -1 | 9 | . | 3 | 0 | -9
CCc1cccc2c1NC(=O)C21N2CCCC2C(C(=O)c2ccc3ccccc3c2)C12C(=O)Nc1ccccc12 (stereo unspecified) | 0 | 14 | 4 | 23 | 0 | .
Cc1ccc2c([N+](=O)[O-])c(C)ccc2n1 | 0 | -12 | 51* | 0 | 2 | -1
CCc1ccc([C@H]2C(C(=O)O)=C[C@@H](C(C)(C)C)N2S(=O)(=O)c2ccc(C)cc2)cc1 | . | 12 | 26 | 1 | 7 | 1
COc1cc(NC(=O)N2CCNC2=O)cc(C(=O)Nc2cccc(C(F)(F)F)c2)c1 | 2 | 0 | 14 | -2 | 1 | 14

High-throughput results as filed in PubChem BioAssay.
